Here are results for 32 molecules from PubChem BioAssay (NCI).

Values joined by “and” are separate entries in the source; they are usually repeats but may differ in a detail not shown here. Identical values can stand only once. About 83,000 compounds went through this panel and 20% of them were active in at least one assay; those are over-represented in the sample as a whole.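 48-hour exposure, single concentration, 96-well plates; percent growth endpoint where 0 means no net growth. Active: below 10.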 Active and inactive are the calls of the source. Where a SMILES comes first, the peptide text is derived from it. The star is where a group is joined. Trt = c1ccc(C(c2ccccc2)(c2ccccc2)*)cc1; Cbz = O=C(OCc1ccccc1)*

For one assay, the system named is MDA-MB-435 melanoma. The assay can be described thus: NCI-60 one-dose screen, 48 h (100 = growth as untreated, 0 = no growth, -100 = all killed). Particulars: 10 µM unless noted.
For the molecule `CCCCCCCCCCCCCCCCCCOP(=O)([O-])OC1CC[N+](C)(C)CC1`, the growth was 15.8% (inactive) and -67.3% (active). Same read-out and setting: for `Cn1c2ccccc2c2nnc(N/N=C/c3ccccn3)nc21` the value was 19.1% (inactive); for `O=[N+]([O-])c1ccc2c(N=Nc3ccc4ccccc4c3O)c(O)cc(S(=O)(=O)O)c2c1`, 97% (inactive). As to `CCC(CCCN(CC)CCc1ccccc1)OC(=O)c1cc(OC)c(OC)c(OC)c1` (configuration not stated), the growth is 100% (inactive).

Regarding `O=C1c2ccccc2C(=O)N1c1ccccc1`, the growth was 98.7% (inactive).

On to `COC(=O)C(CSC(c1ccccc1)(c1ccccc1)c1ccccc1)NC(=O)C(CC(N)=O)NC(=O)OCc1ccccc1` (stereo not drawn) (Cbz-Asn-Cys(Trt)-OMe; configuration not given here), for which the growth is -37.3% (active). Still for that read-out and setting: for `O=C(Nc1ccccc1)c1cc(Cl)ccc1O` the value was 39.3% (inactive). The same measure, in the same setting: the value for `CC1OC(OC2C(OC3CCC4(C)C(CCC5(C)C4CC=C4C6CC(C)(C)CCC6(CO)C(O)CC45C)C3(C)C)OC(C(=O)O)C(OC3OC(COC4OC(CO)C(O)C(O)C4O)C(O)C(O)C3O)C2O)C(O)C(O)C1O` (configuration not stated) was -85.3% (active); that for `C[N+](C)=c1ccc2nc3c(cc(NCCCNc4cc5oc6cc(=[N+](C)C)ccc-6nc5c5ccccc45)c4ccccc43)oc-2c1` was -82.1% (active). For `CCC(CC)COC(=O)c1ccc(O)c(O)c1`, the growth was 69.8% (inactive). With `O=C(Nc1ccc(F)cc1)ON=C1CCCCC1`, the growth was 98.1% [100 µM] (inactive). The same measure, in the same setting: for `CC1=CC(O)C2CC1C2(C)C` (configuration not stated) the value was 103% (inactive) and 97.3% (inactive); for `CCN(CC)CCOc1ccc(-c2nc3cc(Cl)ccc3s2)cc1`, -51.1% (active). Regarding `CC(=O)ON=C1C=CC(=C(C#N)c2ccccc2)C=C1`, the growth was -2.19% (active). Still for that read-out and setting: for `O=C1c2ccccc2C(=O)c2sc(Nc3cccc(Cl)c3)nc21` the value was -83.5% (active).

With `Cc1ccnc(NC(c2ccccc2)c2ccc3cccnc3c2O)c1` (configuration not stated), the growth was 30.5% (inactive). On to `Oc1c(Br)cc(Cl)cc1C(c1cc(Cl)cc(Br)c1O)C(Cl)(Cl)Cl`, for which the growth was 39% (inactive). As for `CC(=O)Nc1cccc2cc(O)ccc12`, the growth was 107% (inactive) and 117% (inactive) and 103% (inactive).

Regarding `Cc1cc(N)c2ccccc2[n+]1CCCCCCCCCC[n+]1c(C)cc(N)c2ccccc21`, the growth is -77.2% (active) and 6.1% (active). Regarding `N#CSCc1ccc(Cl)c(CSC#N)c1`, the growth was 3.85% (active).

In the case of `CNc1ccc(N)cc1`, the growth was 96.2% (inactive). Still for that read-out and setting: the value for `COc1cc(NS(C)(=O)=O)ccc1Nc1c2ccccc2nc2ccccc12` was 64.1% [2.5 µM] (inactive); that for `O=C(O)c1ccc2c3c(ncnc13)-c1ccccc1C2=O` was -60% (active).

Consider `CCC(=O)Sc1ccccc1C(=O)Nc1ccc(Cl)cc1`, for which the growth was 25.9% (inactive).

Turning to `COc1ccc2nc3cc(Cl)ccc3c(NCCNc3c4ccc(Cl)cc4nc4ccc(OC)cc34)c2c1`, the growth was -78.9% (active). Same read-out and setting: the value for `N[C@H](C(=O)O)[C@@H]1CC(Cl)=NO1` was 29.6% [20 µM] (inactive).

Consider `CCOC(=O)c1c(C)[nH]c(CO)c1C`, for which the growth is 111% (inactive).

The same assay, now with this note: 100 µM.
Consider `O=C(Nc1c(Cl)cccc1Cl)Oc1cccc2cccnc12`, for which the growth is 23.8% (inactive). The same measure, in the same setting: for `O=C(Nc1cccc(Br)c1)Oc1cccc2cccnc12` the value was 43.1% (inactive).

For `COc1ccc(-c2cscc2N)cc1`, the growth was 30.4% (inactive). As for `CN(C)C(=O)c1ccc(SC(=S)NCc2ccccc2)cc1`, the growth is 4.45% (active). Consider `O=C(O)c1c(Cl)c(Cl)c(Cl)c(Cl)c1-c1c2cc(I)c(=O)c(I)c-2oc2c(I)c(O)c(I)cc12`, for which the growth was 69% (inactive).

A further assay relates to SW-620 colon. Described as above. Particulars: 10 µM.
With `O=C(Nc1cccc(Br)c1)Oc1cccc2cccnc12`, the growth is 106% (inactive). Still for that read-out and setting: the value for `COc1ccc(-c2cscc2N)cc1` was 88.5% (inactive); that for `O=C(O)c1c(Cl)c(Cl)c(Cl)c(Cl)c1-c1c2cc(I)c(=O)c(I)c-2oc2c(I)c(O)c(I)cc12` was 107% (inactive) and 140% (inactive) and 109% (inactive).

Staying with this assay, now noted: 10 µM unless noted.
Turning to `CCCCCCCCCCCCCCCCCCOP(=O)([O-])OC1CC[N+](C)(C)CC1`, the growth was 46.3% (inactive) and 25% (inactive). On the same count and under the same terms, for `Cn1c2ccccc2c2nnc(N/N=C/c3ccccn3)nc21` the value was 31.3% (inactive); for `O=[N+]([O-])c1ccc2c(N=Nc3ccc4ccccc4c3O)c(O)cc(S(=O)(=O)O)c2c1`, 92.2% (inactive). Same read-out and setting: the value for `CCC(CCCN(CC)CCc1ccccc1)OC(=O)c1cc(OC)c(OC)c(OC)c1` (configuration not stated) was 82.9% (inactive).

For `O=C1c2ccccc2C(=O)N1c1ccccc1`, the growth was 109% (inactive). In the case of `COC(=O)C(CSC(c1ccccc1)(c1ccccc1)c1ccccc1)NC(=O)C(CC(N)=O)NC(=O)OCc1ccccc1` (stereo not drawn) (Cbz-Asn-Cys(Trt)-OMe; configuration not given here), the growth is 62.6% (inactive). On the same count and under the same terms, for `O=C(Nc1ccccc1)c1cc(Cl)ccc1O` the value was 63.3% (inactive); for `CC1OC(OC2C(OC3CCC4(C)C(CCC5(C)C4CC=C4C6CC(C)(C)CCC6(CO)C(O)CC45C)C3(C)C)OC(C(=O)O)C(OC3OC(COC4OC(CO)C(O)C(O)C4O)C(O)C(O)C3O)C2O)C(O)C(O)C1O` (configuration not stated), -64.2% (active); for `C[N+](C)=c1ccc2nc3c(cc(NCCCNc4cc5oc6cc(=[N+](C)C)ccc-6nc5c5ccccc45)c4ccccc43)oc-2c1`, -25.5% (active). Take `CCC(CC)COC(=O)c1ccc(O)c(O)c1`: the growth is 80.5% (inactive). With `O=C(Nc1ccc(F)cc1)ON=C1CCCCC1`, the growth was 99.8% [100 µM] (inactive).

For the molecule `CC1=CC(O)C2CC1C2(C)C` (configuration not stated), the growth is 105% (inactive) and 108% (inactive). Still for that read-out and setting: for `CCN(CC)CCOc1ccc(-c2nc3cc(Cl)ccc3s2)cc1` the value was -52.9% (active); for `CC(=O)ON=C1C=CC(=C(C#N)c2ccccc2)C=C1`, 6.41% (active); for `O=C1c2ccccc2C(=O)c2sc(Nc3cccc(Cl)c3)nc21`, -54.6% (active).

In the case of `Cc1ccnc(NC(c2ccccc2)c2ccc3cccnc3c2O)c1` (configuration not stated), the growth was 48.9% (inactive). On the same count and under the same terms, the value for `Oc1c(Br)cc(Cl)cc1C(c1cc(Cl)cc(Br)c1O)C(Cl)(Cl)Cl` was 17.8% (inactive). Still for that read-out and setting: the value for `CC(=O)Nc1cccc2cc(O)ccc12` was 104% (inactive) and 92% (inactive) and 98.7% (inactive). Turning to `Cc1cc(N)c2ccccc2[n+]1CCCCCCCCCC[n+]1c(C)cc(N)c2ccccc21`, the growth was 11.6% (inactive) and 18.1% (inactive). On to `N#CSCc1ccc(Cl)c(CSC#N)c1`, for which the growth was 20.4% (inactive). The same measure, in the same setting: the value for `CNc1ccc(N)cc1` was 104% (inactive); that for `COc1cc(NS(C)(=O)=O)ccc1Nc1c2ccccc2nc2ccccc12` was 41.5% [2.5 µM] (inactive); that for `O=C(O)c1ccc2c3c(ncnc13)-c1ccccc1C2=O` was 87.7% (inactive). On to `CCC(=O)Sc1ccccc1C(=O)Nc1ccc(Cl)cc1`, for which the growth was 17.5% (inactive). The same measure, in the same setting: the value for `COc1ccc2nc3cc(Cl)ccc3c(NCCNc3c4ccc(Cl)cc4nc4ccc(OC)cc34)c2c1` was -50.4% (active); that for `N[C@H](C(=O)O)[C@@H]1CC(Cl)=NO1` was 10.2% [20 µM] (inactive); that for `CCOC(=O)c1c(C)[nH]c(CO)c1C` was 109% (inactive).
